In PubChem BioAssay:
Inconclusive results are not listed. Calls of active or inactive are those of the source. Unless noted, how the calls were made is not given here.

Key:
[1] = stimulators of insulin release from INS-1E, primary screen, cell-based, 5 mM glucose, NPC library (AID 1117329;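 active means compound raises insulin release from rat beta cells at 5 mM glucose, no numeric limit stated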); settings: rat INS-1E insulin secretion, at 10 µM, stronger effect = higher value
[2] = growth inhibition of GSK3B-pretreated HCT116 cells – cell-based, CellTiter-Glo, 0.2 to 20 µM (AID 1117336;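 active means compounds lowering colon cancer cell viability after pretreatment blocking the GSK3B kinase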); settings: HCT116 viability after GSK3B inhibitor, at 20 µM, stronger effect = higher value
[3] = inhibition of endothelial tube formation, primary screen, imaging, VEGF stimulated, CD31 staining, tube area, NPC library (AID 1117340;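 active means compound that reduces growth-factor-driven endothelial tube area in a mixed cell culture, no cutoff stated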); settings: VEGF-stimulated ADSC/ECFC co-culture, at 10 µM, stronger effect = higher value
[4] = GLP1 release stimulators, primary, NCI-H716, NPC library (AID 1117341;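 active means compound raises GLP1 secretion from the human gut endocrine cells, with no numeric limit stated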); settings: NCI-H716 cells, at 10 µM, stronger effect = higher value
[5] = HCT116 colon cancer cell growth inhibition, primary screen, CellTiter-Glo luminescence, NPC library (AID 1117342;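 active means compounds that lower survival of HCT116 colon cancer cells in the luminescence readout, no numeric limit stated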); settings: at 20 µM (top of the series)
[6] = reduced SW480 viability measured with CellTiter-Glo, NPC library, primary (AID 1117343;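 active means compounds that lower viability of the colon cancer cells in the luminescence readout, with no numeric limit stated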); settings: CellTiter-Glo luminescence; at 20 µM (top of the series)
[7] = NPC library primary testing for decreased DLD-1 cell viability via CellTiter-Glo (AID 1117346;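 active means compounds that lower survival of DLD-1 colon cancer cells in the luminescence readout, no cutoff given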); settings: DLD-1 viability, CellTiter-Glo luminescence; at 20 µM (top of the series)
[8] = modulation of C. elegans fzo-1 (AID 1259413);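 further: fzo-1 mutant C. elegans worms in liquid wells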; settings: C. elegans fzo-1 modulator screen, mean read-out; stronger effect = higher value
[9] = EMT-state selective cytotoxicity in co-culture – imaging, PC-3E GFP, TEM4-18 mCherry, primary screen (AID 1345086;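 active means compounds killing one labelled cell type while sparing the other, by normalised counts and ratio limits, not self-fluorescent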;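 on all read-outs here: cells exposed to compound for 72 h before imaging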;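 on red/green cell ratio (normalised): normalised mesenchymal count divided by normalised epithelial count so high means epithelial killing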); settings: PC-3E GFP / TEM4-18 mCherry co-culture, imaging cell counts, at 1 µM; for red/green cell ratio (normalised): actives lie on both sides, counts scaled to control wells, 1 = unselective
[10] = viability loss in pontine glioma line – cell-based, SU-DIPG-XVII, MIPE5.0, CellTiter-Glo, qHTS, dose response (AID 1347060; cut-off not given, nearly all actives have AC50 up to about 26 µM;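 on AC50: cells exposed to compound for 48 hours before viability readout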); settings: CellTiter-Glo ATP luminescence
[11] = viability loss in pontine glioma line – cell-based, SU-DIPG-XIII, MIPE4.0, CellTiter-Glo, qHTS, dose response (AID 1347061; cut-off not given, nearly all actives have AC50 up to about 37 µM;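 further: cells exposed to compound for 48 hours before readout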); settings: CellTiter-Glo ATP luminescence
[12] = viability loss in pontine glioma line – cell-based, JHH-DIPG-1, MIPE4.0, CellTiter-Glo, qHTS, dose response (AID 1347062; cut-off not given, nearly all actives have AC50 up to about 27 µM;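 on AC50: cells exposed to compound for two days before readout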); settings: JHH-DIPG-1 viability, CellTiter-Glo ATP luminescence
[13] = viability loss in pontine glioma line – cell-based, SU-DIPG-IV, MIPE4.0, CellTiter-Glo, qHTS, dose response (AID 1347063; cut-off not given, nearly all actives have AC50 up to about 30 µM;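 further: compound exposure lasted 48 hours before the viability readout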); settings: CellTiter-Glo ATP luminescence
[14] = viability loss in pontine glioma line – cell-based, SU-DIPG-XIII, MIPE5.0, CellTiter-Glo, qHTS, dose response (AID 1347064; cut-off not given, nearly all actives have AC50 up to about 23 µM); settings: CellTiter-Glo ATP luminescence
[15] = tested on: Aerobactin synthetase IucA (Klebsiella pneumoniae); assay: inhibition of K. pneumoniae IucA enzyme – biochemical, Tocris library, absorbance (AID 1345561); settings: purified IucA enzyme assay, absorbance (OD) read-out; stronger effect = lower value;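 tested at 8 µM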;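 further: 100% = enzyme without compound and 0% = no enzyme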
[16] = measured here: epithelial PC-3E GFP cell survival
[17] = measured here: mesenchymal TEM4-18 mCherry cell survival

Compound | insulin secretion stimulation [1] | viability decrease [2] | tube area decrease [3] | GLP1 secretion stimulation [4] | inhibition of viability [5] | viability decrease (inhibition) [6] | viability decrease (inhibition) [7] | mean signal [8] | red/green cell ratio (normalised) [9] | normalised cell number [9, 16] | normalised cell number [9, 17] | outcome [10] | outcome [11] | outcome [12] | outcome [13] | outcome [14] | remaining activity [15] | AC50 [10] | AC50 [12] | AC50 [13]
COc1cc(OC)c(C(=O)CCCN2CCCC2)c(OC)c1 | -1% (inactive) | -39.3% (inactive) | 17.2% (inactive) | 0.3% (inactive) | -8% (inactive) | 0.7% (inactive) | -31.7% (inactive) | 255 (inactive) | 0.81 (inactive) | 1.24 | 1 | inactive | inactive | inactive | inactive | inactive | – | – | – | –
CCN(CC)CC1CCCCN1CC(=O)N1c2ccccc2C(=O)Nc2cccnc21 (configuration not stated) | 4% (inactive) | -12.6% (inactive) | -28.2% (inactive) | 7.7% (inactive) | 1.17% (inactive) | -3.8% (inactive) | 6.8% (inactive) | 227 (inactive) | – | – | – | – | – | – | – | – | 116% (inactive) | – | – | –
O=C1CCc2ccc(OCCCCN3CCN(c4cccc(Cl)c4Cl)CC3)cc2N1 | 3.7% (inactive) | 95% (active) | 3.8% (inactive) | 10.2% (inactive) | 99.4% (active) | 112% (active) | 89.5% (active) | 231 (inactive) | 0.72 (inactive) | 1.31 | 0.94 | – | inactive | inactive | – | – | – | – | – | –
CCCN[C@H]1CCc2nc(N)sc2C1 | -3.1% (inactive) | 7.2% (inactive) | -9.5% (inactive) | 2.6% (inactive) | 5.4% (inactive) | 51.7% (active) | 38.1% (inactive) | 239 (inactive) | 0.69 (inactive) | 1.3 | 0.89 | inactive | inactive | inactive | – | inactive | – | – | – | –
COc1ccc(CC2c3cc(OC)c(OC)cc3CC[N+]2(C)CCC(=O)OCCCCCOC(=O)CC[N+]2(C)CCc3cc(OC)c(OC)cc3C2Cc2ccc(OC)c(OC)c2)cc1OC (configuration not stated) | 13.1% (inactive) | 65.7% (active) | 44.4% (active) | -3% (inactive) | 6.9% (inactive) | 81.7% (active) | 51.9% (active) | 250 (inactive) | 0.8 (inactive) | 1.18 | 0.94 | inactive | inactive | inactive | inactive | – | – | – | – | –
CC[C@@]1(O)C(=O)OCc2c1cc1n(c2=O)Cc2cc3c(CN(C)C)c(O)ccc3nc2-1 | 0.5% (inactive) | 61.2% (active) | 107% (active) | -4.3% (inactive) | 52.2% (active) | 75% (active) | 67.8% (active) | 251 (inactive) | 1.81 (inactive) | 0.19 | 0.34 | – | – | – | – | – | – | 52.5 nM (active) | 8330 nM (active) | 332 nM (active)
Nc1[nH]c(=O)ncc1F | -1.8% (inactive) | -5.1% (inactive) | -15.9% (inactive) | 2.3% (inactive) | -15.1% (inactive) | -13.1% (inactive) | -0.9% (inactive) | 243 (inactive) | 1.01 (inactive) | 0.89 | 0.9 | inactive | – | – | – | inactive | – | – | – | –
Nc1nnc(-c2cccc(Cl)c2Cl)c(N)n1 | -0.4% (inactive) | -5.8% (inactive) | 9.4% (inactive) | -4.7% (inactive) | 9.7% (inactive) | 29.2% (inactive) | -4.7% (inactive) | 281 (inactive) | 0.86 (inactive) | 1.05 | 0.91 | inactive | inactive | – | – | inactive | – | – | – | –
N#Cc1ccc(C(c2ccc(C#N)cc2)n2cncn2)cc1 | 0.6% (inactive) | -9.1% (inactive) | -17.6% (inactive) | -2.1% (inactive) | 9.8% (inactive) | -2.1% (inactive) | -3.3% (inactive) | 236 (inactive) | 1.05 (inactive) | 1.21 | 1.28 | inactive | – | inactive | – | inactive | – | – | – | –
CC(C)[C@H](N)C(=O)OCCOCn1cnc2c(=O)[nH]c(N)nc21 | 4.1% (inactive) | 4.4% (inactive) | -8.9% (inactive) | 2.5% (inactive) | -1% (inactive) | 4.3% (inactive) | -6.2% (inactive) | 266 (inactive) | 0.91 (inactive) | 1.13 | 1.03 | inactive | inactive | inactive | inactive | inactive | – | – | – | –
CN(C)CCCSc1ccccc1NC(=O)/C=C/c1ccccc1 | 9.9% (inactive) | -78.5% (inactive) | 23.1% (inactive) | 3.9% (inactive) | 25.5% (inactive) | 5.3% (inactive) | -18% (inactive) | 241 (inactive) | – | – | – | – | – | – | – | – | 115% (inactive) | – | – | –
CCN1CCC[C@H]1CNC(=O)c1c(O)c(Cl)cc(Cl)c1OC | -0.9% (inactive) | -21% (inactive) | -4.8% (inactive) | 2.2% (inactive) | 9.13% (inactive) | -26.4% (inactive) | -11.6% (inactive) | 227 (inactive) | – | – | – | – | – | – | – | – | 118% (inactive) | – | – | –
